The source of these data is PubChem BioAssay.

Usually inhibition stands for the relative decrease from the control value, in per cent.

The source made the active and inactive calls. Unless noted, no stated cut-off is given here; in the data, active means inhibition above about 30%; inactive means the rest.

A short description of one assay: 384-well plate pilot, post-Golgi transport modulator project, inhibition of yeast transport mutant growth (AID 636; in the data active means inhibition above about 31%). As to conditions: absorbance 615 nm, about 18 h, stronger effect = higher value.
With `Cc1cc(C)cc(-n2ccnc2SCC(=O)Nc2ccc3c(c2)OCCO3)c1`, the inhibition is -6.05% (inactive).

In the case of `CC(C)CNC(=O)c1ccccc1NC(=O)CN(c1ccc2c(c1)OCCO2)S(C)(=O)=O`, the inhibition was -0.27% (inactive).

As to `N#Cc1cnn(Cc2ccc(Cl)cc2)c1N`, the inhibition was -7.03% (inactive).

As to `Cc1cc(C)c2cc(CN(CC3CCCO3)C(=O)NC3CCCCC3)c(=O)[nH]c2c1` (stereo not drawn), the inhibition is -0.13% (inactive).

For the molecule `Cc1cc2c(cc(C(=O)OCC(=O)NCc3cccs3)n2C(C)C)o1`, the inhibition was -6% (inactive).

For the molecule `CCCOc1ccccc1NC(=O)c1ccc(N)cc1`, the inhibition was -5.53% (inactive).

As to `COC(=O)/C=c1\sc2ncnn2c1=O`, the inhibition is 1.62% (inactive).

In the case of `COc1cccc(CN=CC2=C(O)CC(C)(C)CC2=O)c1OC`, the inhibition was -1.69% (inactive).

As to `CC(=O)Nc1ccc(NC(=O)C(C)Oc2ccccc2F)cc1` (stereo not drawn), the inhibition was -5.97% (inactive).

Regarding `Cc1nnc(NC(=O)CSc2nnc(-c3ccc(S(=O)(=O)N4CCCC4)cc3)n2C)s1`, the inhibition is -2.8% (inactive).

For `CCn1ncc(C2=NOC(C(=O)Nc3ccc4c(c3)OCO4)C2)c1C` (stereo not drawn), the inhibition was -3.97% (inactive).

With `COC(=O)C1=CN(C)C=C(C(=O)OC)C1c1ccc(O)c(OC)c1`, the inhibition is -3.16% (inactive).

Regarding `COc1ccccc1-c1nc(SCc2ccccn2)n[nH]1`, the inhibition is -1.89% (inactive).

With `CCOC(=O)Cn1c(CN2CCOCC2)nc2c1c(=O)[nH]c(=O)n2C`, the inhibition is -3.72% (inactive).

With `O=C(O)c1ccc2noc(-c3ccccc3)c2c1`, the inhibition was -4.74% (inactive).

Consider `O=S(CC(O)COCc1ccc(Cl)cc1)c1ccccn1` (stereo not drawn), for which the inhibition was -1.95% (inactive).

Take `CCn1c(CCNC(=O)c2cccs2)nnc1SCC(=O)c1ccc(OC)cc1`: the inhibition was -1.71% (inactive).

On to `O=C(Cn1ncc2c(=O)oc3ccccc3c21)Nc1nc2ccccc2s1`, for which the inhibition was -8.08% (inactive).

Consider `COCc1nnc(NS(=O)(=O)c2ccc(Br)cc2)s1`, for which the inhibition is -5.2% (inactive).

Regarding `COc1ccc(S(=O)(=O)NCc2ccc(C(=O)O)cc2)cc1`, the inhibition is -3.77% (inactive).

In the case of `Cc1ccc(S(=O)(=O)CC2CSc3nnc(C)c(=O)n32)cc1` (stereo not drawn), the inhibition is -5.26% (inactive).

On to `Cc1occc1C(=O)Nc1cccnc1`, for which the inhibition was -7.73% (inactive).

In the case of `CN(C1CCCCC1)S(=O)(=O)c1ccc(S(=O)(=O)N2CCCC2)cc1`, the inhibition was -0.13% (inactive).

Turning to `Cn1cccc1Cc1nnc(SCC(=O)Nc2ccccc2F)n1CCc1ccccc1`, the inhibition is 1.15% (inactive).

As to `COc1ccc(C(=O)CSc2nc(C)cc(=O)[nH]2)cc1`, the inhibition was -3.2% (inactive).

`CCCCCC1CC(CC#CCN2CCOCC2)C(=O)O1` (stereo not drawn): the inhibition was -7.4% (inactive).

`O=C(COc1ccccc1)Nc1ccccc1N1CCN(c2ccccc2)CC1`: the inhibition was -4.27% (inactive).

Consider `Brc1ccc(C2=Nn3c(nnc3-c3ccncc3)SC2)cc1`, for which the inhibition was -2.89% (inactive).

Regarding `Cc1nc2sc3c(c2c(=O)o1)CCC3`, the inhibition was -3.42% (inactive).

For the molecule `Cc1ccc(S(=O)(=O)Cn2nnnc2CN(Cc2ccco2)Cc2cccs2)cc1`, the inhibition is -5.87% (inactive).

In the case of `CC(=O)NCc1ccc(C(=O)CSc2nnc(-c3ccncc3)n2Cc2ccccc2)o1`, the inhibition is -5% (inactive).

In the case of `CCOC(=O)c1ccc(Oc2nc(NC)nc(OC)n2)cc1`, the inhibition was -1.35% (inactive).

Consider `O=P(O)(O)C(O)C(F)(F)C(F)(F)C(F)(F)C(F)F` (stereo not drawn), for which the inhibition is -7.76% (inactive).

For the molecule `COc1ccc(C)cc1NC(=O)CN1CCN(S(=O)(=O)c2ccc(Cl)cc2)CC1`, the inhibition was -3.55% (inactive).

Take `COc1ccc(OC)c2[nH]c(=O)c(CCNC(=O)CC(C)C)cc12`: the inhibition was -8.77% (inactive).

Consider `O=S(=O)(Cc1ccccc1)N1CCN(Cc2ccccc2)CC1`, for which the inhibition is -0.13% (inactive).

`COC(=O)C1C(=O)C2=C(CC1C)NC(=O)CC2c1ccccc1` (stereo not drawn): the inhibition was -3.55% (inactive).

For `CC(C)CCNC(=O)C(c1ccco1)N(CC1CCCO1)C(=O)Cn1nnc2ccccc21` (stereo not drawn), the inhibition is -0.67% (inactive).

`CC(C)COc1ccc(-c2nnn(CC(=O)N3CCCC3)n2)cc1`: the inhibition was -8.67% (inactive).

The nature of a further assay: growth suppression of yeast trafficking mutant, preliminary HTS, modulators of trafficking downstream of Golgi apparatus project, 1536-format plate, OD 615 nm (AID 637). As to conditions: yeast transport mutant growth, absorbance 615 nm, 18 h; stronger effect = higher value.
On to `Cc1cc(C)cc(-n2ccnc2SCC(=O)Nc2ccc3c(c2)OCCO3)c1`, for which the inhibition is -0.91% (inactive).

`CC(C)CNC(=O)c1ccccc1NC(=O)CN(c1ccc2c(c1)OCCO2)S(C)(=O)=O`: the inhibition is -8.23% (inactive).

For `N#Cc1cnn(Cc2ccc(Cl)cc2)c1N`, the inhibition was -7.21% (inactive).

Consider `Cc1cc(C)c2cc(CN(CC3CCCO3)C(=O)NC3CCCCC3)c(=O)[nH]c2c1` (stereo not drawn), for which the inhibition was 15.8% (inactive).

With `Cc1cc2c(cc(C(=O)OCC(=O)NCc3cccs3)n2C(C)C)o1`, the inhibition was 5.9% (inactive).

On to `CCCOc1ccccc1NC(=O)c1ccc(N)cc1`, for which the inhibition was -2.17% (inactive).

As for `COC(=O)/C=c1\sc2ncnn2c1=O`, the inhibition was 4.92% (inactive).

For the molecule `COc1cccc(CN=CC2=C(O)CC(C)(C)CC2=O)c1OC`, the inhibition is -7.54% (inactive).

Regarding `CC(=O)Nc1ccc(NC(=O)C(C)Oc2ccccc2F)cc1` (stereo not drawn), the inhibition was -2.22% (inactive).

For the molecule `Cc1nnc(NC(=O)CSc2nnc(-c3ccc(S(=O)(=O)N4CCCC4)cc3)n2C)s1`, the inhibition was -2.1% (inactive).

Take `CCn1ncc(C2=NOC(C(=O)Nc3ccc4c(c3)OCO4)C2)c1C` (stereo not drawn): the inhibition was -4.92% (inactive).

Turning to `COC(=O)C1=CN(C)C=C(C(=O)OC)C1c1ccc(O)c(OC)c1`, the inhibition was 4% (inactive).

As to `COc1ccccc1-c1nc(SCc2ccccn2)n[nH]1`, the inhibition was -2.06% (inactive).

Regarding `CCOC(=O)Cn1c(CN2CCOCC2)nc2c1c(=O)[nH]c(=O)n2C`, the inhibition was -0.67% (inactive).

With `O=C(O)c1ccc2noc(-c3ccccc3)c2c1`, the inhibition is -4% (inactive).

Consider `O=S(CC(O)COCc1ccc(Cl)cc1)c1ccccn1` (stereo not drawn), for which the inhibition was -3.93% (inactive).

On to `CCn1c(CCNC(=O)c2cccs2)nnc1SCC(=O)c1ccc(OC)cc1`, for which the inhibition was -0.33% (inactive).

In the case of `O=C(Cn1ncc2c(=O)oc3ccccc3c21)Nc1nc2ccccc2s1`, the inhibition was -3.65% (inactive).

For `COCc1nnc(NS(=O)(=O)c2ccc(Br)cc2)s1`, the inhibition is -1.75% (inactive).

As for `COc1ccc(S(=O)(=O)NCc2ccc(C(=O)O)cc2)cc1`, the inhibition is -3.33% (inactive).

As for `Cc1ccc(S(=O)(=O)CC2CSc3nnc(C)c(=O)n32)cc1` (stereo not drawn), the inhibition is 1.17% (inactive).

Regarding `Cc1occc1C(=O)Nc1cccnc1`, the inhibition is 2.9% (inactive).

As for `CN(C1CCCCC1)S(=O)(=O)c1ccc(S(=O)(=O)N2CCCC2)cc1`, the inhibition was -4.92% (inactive).

Turning to `Cn1cccc1Cc1nnc(SCC(=O)Nc2ccccc2F)n1CCc1ccccc1`, the inhibition was 2.67% (inactive).

For `COc1ccc(C(=O)CSc2nc(C)cc(=O)[nH]2)cc1`, the inhibition is 2.1% (inactive).

For the molecule `CCCCCC1CC(CC#CCN2CCOCC2)C(=O)O1` (stereo not drawn), the inhibition is -7.78% (inactive).

`O=C(COc1ccccc1)Nc1ccccc1N1CCN(c2ccccc2)CC1`: the inhibition was 2.62% (inactive).

In the case of `Brc1ccc(C2=Nn3c(nnc3-c3ccncc3)SC2)cc1`, the inhibition is -0.36% (inactive).

Turning to `Cc1nc2sc3c(c2c(=O)o1)CCC3`, the inhibition was 6.89% (inactive).

For the molecule `Cc1ccc(S(=O)(=O)Cn2nnnc2CN(Cc2ccco2)Cc2cccs2)cc1`, the inhibition is -7.87% (inactive).

Consider `CC(=O)NCc1ccc(C(=O)CSc2nnc(-c3ccncc3)n2Cc2ccccc2)o1`, for which the inhibition was 10.3% (inactive).

With `CCOC(=O)c1ccc(Oc2nc(NC)nc(OC)n2)cc1`, the inhibition was -6.67% (inactive).

On to `O=P(O)(O)C(O)C(F)(F)C(F)(F)C(F)(F)C(F)F` (stereo not drawn), for which the inhibition was -6.17% (inactive).

With `COc1ccc(C)cc1NC(=O)CN1CCN(S(=O)(=O)c2ccc(Cl)cc2)CC1`, the inhibition was -2.17% (inactive).

For the molecule `COc1ccc(OC)c2[nH]c(=O)c(CCNC(=O)CC(C)C)cc12`, the inhibition was -4.44% (inactive).

Take `O=S(=O)(Cc1ccccc1)N1CCN(Cc2ccccc2)CC1`: the inhibition is 0.95% (inactive).

Consider `COC(=O)C1C(=O)C2=C(CC1C)NC(=O)CC2c1ccccc1` (stereo not drawn), for which the inhibition was 5.33% (inactive).

As for `CC(C)CCNC(=O)C(c1ccco1)N(CC1CCCO1)C(=O)Cn1nnc2ccccc21` (stereo not drawn), the inhibition was -0.16% (inactive).

Turning to `CC(C)COc1ccc(-c2nnn(CC(=O)N3CCCC3)n2)cc1`, the inhibition is 16.9% (inactive).
